Measured values taken from PubChem BioAssay AID2685 (National Center for Advancing Translational Sciences (NCATS), 2010).
In all, about 320,000 compounds went through this assay and about 2,100 (0.66%) were called active. Another 53% or so got no clear call; they are omitted. Calls come from the whole dose curve; as a rule, active = well fitted inhibition curve with a large enough effect in the signal ratio, with a control signal flat (not every such curve was filed as active); inconclusive = small, poorly fitted or top-dose-only effect, or effect the other way, or a change in a side signal; inactive = flat fitted curve, though single readings scatter; the % refers to the signal ratio. Shown is part of a subset that was picked to be rich in actives.

experiment: qHTS Assay for Lipid Storage Modulators in Drosophila S3 Cells; conditions: BODIPY lipid droplet fluorescence, 18-24 h, cells fed with added oleic acid; cell number change: measured here: cell count max response; series mostly up to 46.1 µM; lipid storage change, negative = inhibition: at the top concentration;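 for cell number change: cells counted by Cell Tracker Red CMTPX staining in the red channel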; for lipid storage change, negative = inhibition: % is set by controls: 0 for no effect and ±100 for the full control effect
Summary of the method: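 Drosophila S3 cells got compounds at several concentrations plus oleic acid (400 uM solution). Laser-scanning cytometry with 488 nm excitation read lipid droplets at 500-530 nm and cells at 575-640 nm. Percent activity was relative to 20 uM Triacsin C.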
Potency is the fitted concentration of half-maximal effect.

Compound | outcome | lipid storage change, negative = inhibition | cell number change | Potency
S=C1NCCOCCNC(=S)NCCOCCOCCN1 |  | -11.6% (inactive) | 28% | 
COc1ccc(C(=O)NCCCCCC(=O)O)cc1OC |  |  | -16% | 9.2 µM (active)
COc1ccc(-c2noc(C3CCCN(C(=O)c4ccc(C)cc4)C3)n2)cc1 (stereo not drawn) |  | 4.74% (inactive) | 10.5% | 
Oc1ccc(Br)cc1C=Nc1ccc(Cl)cc1 |  | -3.65% (inactive) | -3.17% | 
COc1ccc(NC(=O)CN2C(=O)NC3(CCCC3)C2=O)c(OC)c1 | inactive |  | -7.62% | 
Clc1ccc(-c2nnc(CNC3CC3)o2)cc1 |  | 15.9% (inactive) | 6.34% | 
CC(=O)Nc1cccc(C(=O)NC(C)c2ccc(S(N)(=O)=O)cc2)c1 (stereo not drawn) |  |  | 21.3% | 1.64 µM (active)
COc1cc(C(=O)OCC(=O)N2CCCCC2C)cc(NC(=O)c2cccs2)c1OC (stereo not drawn) |  | 2.46% (inactive) | 7.36% | 
CN(C)CC(=O)Nc1ccc2cn[nH]c2c1 |  | 0.452% (inactive) | -1.8% | 
CCOC(=O)N=S(N)(=O)c1ccccc1 (stereo not drawn) |  |  | -1.15% | 14.6 µM (active)
CCO[C@@H]1OC(C(=O)N2CCN(Cc3ccc4c(c3)OCO4)CC2)=C[C@H](c2ccc3c(c2)OCO3)[C@H]1CCCO | inactive |  |  | 
COCCCNc1nnc(Cc2ccccc2)c2ccccc12 |  | 4.29% (inactive) | -6.27% | 
Cc1cc(C(=O)Nc2ccc3c(c2)OCCO3)ccc1[N+](=O)[O-] | inactive |  | 0.293% | 
CC(=O)c1ccc(NC(=O)c2ccc(CSc3ccccc3)o2)cc1 |  | 15.1% (inactive) | 3.7% | 
O=C(NCc1cccc(Cl)c1)C1CCC(=O)N(CCN2CCOCC2)C1 (stereo not drawn) |  | 33% (inactive) | 19% | 
COc1cccc(N(CC(=O)NCCSCc2ccc(Cl)cc2)S(C)(=O)=O)c1 |  | -30.8% (inactive) | -16.4% | 
COc1nn(-c2ccccc2)c(=O)c(Cl)c1Cl |  |  | -20% | 11.6 µM (active)
O=C(c1ccc(=O)[nH]c1)N1CCN(S(=O)(=O)c2ccc3ccccc3c2)CC1 |  | 19.4% (inactive) | -9.74% | 
Cc1cccc(-n2c(C)cc(C(=O)NC3CCCCC3)c2C)c1 |  |  | -27.1% | 20.6 µM (active)
COC1=C/C(=C/c2c(N)n3nc(CC(=O)N4CCCCC4)sc3nc2=O)C=CC1=O |  |  | -9.68% | 14.6 µM (active)
COc1ccc(/C=C/c2c([N+](=O)[O-])c(=O)n(C)c(=O)n2C)cc1OC |  | 7.09% (inactive) | -10.8% | 
CCOc1ccc(CCNC(=O)c2cccc(S(=O)(=O)N3CCN(C(C)=O)CC3)c2)cc1OCC |  | -10.5% (inactive) | -4.38% | 
Cc1ccc(C(=O)C[n+]2cc(Br)cc(Br)c2)cc1[N+](=O)[O-] |  | 6.01% (inactive) | 11.3% | 
Cc1ccc(C)c(N2CCN(C(=O)Nc3ccc4c(c3)N(C)C(=O)CS4)CC2)c1 |  | 6.34% (inactive) | -6.47% | 

Compound | outcome | lipid storage change, negative = inhibition | cell number change | Potency
CN(C)Cc1c(C(=O)N/N=C/c2ccccc2OCc2c(F)cccc2Cl)nnn1-c1nonc1N |  |  | 0.435% | 4.11 µM (active)
Fc1ccccc1C(c1nnnn1C1CCCC1)N1CCN(Cc2ccccc2)CC1 (stereo not drawn) | inactive |  | -15.7% | 
Cn1cccc1P(=O)(c1cccn1C)c1cccn1C |  |  | -5% | 5.17 µM (active)
Cc1ccc(NC(=O)CCNS(=O)(=O)c2cccc3nonc23)cc1 | inactive |  | 12.6% | 
Cc1ccccc1CSCCNC(=O)CSCc1ccc([N+](=O)[O-])cc1 |  | 13% (inactive) | -11.7% | 
NC(=O)N/N=C/C=C/c1ccccc1 | inactive |  | -8.08% | 
COc1ccc(N(CC(=O)NCCSC2CCCCC2)S(=O)(=O)c2ccccc2)cc1OC | inactive |  | -12.6% | 
Cc1cc(SC(C)C(=O)Nc2c(C)n(C)n(-c3ccccc3)c2=O)nc2ccccc12 (stereo not drawn) |  | -14.6% (inactive) | -14.4% | 
O=C1CCCc2ccccc2N1Cc1ccc(Cl)cc1 |  | -16.9% (inactive) | -1.32% | 
CC(=O)Nc1ccc(S(=O)(=O)Nc2nccc(C3Cc4ccccc4C(=O)O3)n2)cc1 (stereo not drawn) |  |  | -1.08% | 14.6 µM (active)
O=C1NC2(CCCCCC2)C(=O)N1Cc1ccc(Br)cc1 |  | 23% (inactive) | -22.7% | 
Cc1cc(C)cc(Oc2ccc(C(F)(F)F)cc2C#N)c1 | inactive |  |  | 
CN1CCC(N2CCCC(C(=O)O)C2)CC1 (stereo not drawn) |  |  | 6.8% | 6.51 µM (active)
O=C(NCCN1C(=O)S/C(=C\c2ccc(Cl)c(Cl)c2)C1=O)C1COc2ccccc2O1 (stereo not drawn) | inactive |  |  | 
O=C(CSc1nnc([C@@H]2CCCN2)o1)c1ccc(Cl)cc1 |  | 14.1% (inactive) | 3.48% | 
CN(C)CCCN(C(=O)COc1ccccc1)c1nc2ccc(F)cc2s1 |  | -6.61% (inactive) | -15.9% | 
O=C(CSc1nc2ccccc2s1)N1c2ccccc2Sc2ccccc21 | inactive |  | -7.47% | 
CCOc1ccc(S(=O)(=O)N2CCCC(C(=O)N3CCOCC3)C2)cc1C (stereo not drawn) |  |  | -23.5% | 2.31 µM (active)
COc1ccc(/C=N/Nc2cc(C)nc(N3CCOCC3)n2)c(OC)c1 | inactive |  | -6.43% | 
COc1ccc(C2(C(=O)NCc3ccccc3Cl)CCOCC2)cc1OC | inactive |  | -6.59% | 
O=C(NCCCn1ccnc1)c1cc2cc([N+](=O)[O-])ccc2oc1=O |  | 19.8% (inactive) | 15.7% | 
Cc1onc(-c2ccccc2Cl)c1C(=O)Oc1cc(N)n(S(=O)(=O)c2ccc(F)cc2)n1 | inactive |  | -4.68% | 
O=C1Nc2ccc(Br)cc2C1(O)c1ccccc1 (stereo not drawn) |  | 3% (inactive) | 20.9% | 
COCCC(=O)N1CCC(Oc2ccc(C(=O)NCc3cc(C)n(C)n3)cc2)CC1 |  | -6.14% (inactive) | -14.5% | 

Compound | outcome | lipid storage change, negative = inhibition | cell number change | Potency
COC(=O)c1ccc(COc2ccccc2/C=N/NS(=O)(=O)c2ccccc2)cc1 |  | -8.74% (inactive) | -14.9% | 
COc1ccc(NC(=O)c2cc(S(=O)(=O)N3CCCCC3)ccc2OC)cc1 |  | -28.8% (inactive) | -15.6% | 
O=C(O)c1ccccc1C(=O)NNc1ccc(Cl)cc1 |  | 8.58% (inactive) | 6.32% | 
CC(Oc1ccc2c3c(c(=O)oc2c1)CCC3)C(=O)NCc1ccccn1 (stereo not drawn) | inactive |  | 1.9% | 
O=S(=O)(N/N=C\C=C\c1ccccc1)c1ccc(Cl)cc1 |  |  | -34.4% | 11.6 µM (active)
Cc1c(C(=O)O/N=C(\N)c2ccccn2)cccc1[N+](=O)[O-] | inactive |  | 7.58% | 
COc1ccc(C)cc1S(=O)(=O)N1CCCCC1 |  | 9.28% (inactive) | 6.88% | 
CCC(C)Nc1cc(C)c(C#N)c2nc3ccccc3n12 (stereo not drawn) |  | 6.81% (inactive) | 5.52% | 
CCCS(=O)(=O)N1CCN(CCCc2ccccc2)CC1 | inactive |  | 6.21% | 
CCNC(=S)NS(=O)(=O)c1ccc(CC)cc1 |  | 6.51% (inactive) | -7.16% | 
CSc1ncc2c(n1)-c1cc(C)ccc1SC2 |  | -11.1% (inactive) | -11.4% | 
CCC(C)c1ccc(NC(=O)Nc2cnccn2)cc1 (stereo not drawn) |  | -6.7% (inactive) | 13.7% | 
COC(=O)c1ccc2c(=O)n(-c3ccccc3)c(=S)[nH]c2c1 |  | 11.6% (inactive) | 5.89% | 
O=C(CCOc1ccccc1)N1CCN(S(=O)(=O)c2cccs2)CC1 | inactive |  | 5.86% | 
O=C(Nc1ccccn1)c1cc2ccccc2o1 |  | 2.25% (inactive) | -2.14% | 
Cc1cc(C)c(S(=O)(=O)N(C)c2ccccc2)c(C)c1 |  | 7.23% (inactive) | -0.745% | 
CCN1C(=O)c2cccc3c(Cl)ccc1c23 |  | 17.8% (inactive) | -17.2% | 
COc1cc(C(=O)NCc2nnc(SCC(=O)Nc3cccc(C(F)(F)F)c3)o2)cc(OC)c1OC |  |  | -27.5% | 9.2 µM (active)
Cc1ccc(S(=O)(=O)N2CCC(C(=O)Nc3nnc(C4CCCC4)s3)CC2)cc1 |  | 5.91% (inactive) | 5.99% | 
O=C(NC(CCl)c1ccccc1)c1ccc(Cl)cc1 (stereo not drawn) |  | 1.15% (inactive) | 13.4% | 
CCCCc1c(O)nc2sccn2c1=O |  | 15.8% (inactive) |  | 
Cc1c(C)c(C)c(S(=O)(=O)NCCC(=O)N2CCN(Cc3ccc(C#N)cc3)CC2)c(C)c1C |  | -6.69% (inactive) | 10.7% | 
Cc1[nH]n(-c2ccccc2)c(=O)c1N=O | inactive |  | -9.61% | 
O=C(NCc1ccco1)C1(c2ccc(Cl)cc2)CCCC1 |  | 1.83% (inactive) | 17% | 

Compound | outcome | lipid storage change, negative = inhibition | cell number change | Potency
CCOC(=O)N1CCN(Cc2nnc(-c3ccccc3C)o2)CC1 | inactive |  | 3.5% | 
O=C(O)c1ccc(S(=O)(=O)/N=C2\C=C(Nc3ccccc3F)C(=O)c3ccccc32)cc1 |  |  | 2.14% | 6.51 µM (active)
CSCCC(NC(=O)c1ccco1)C(=O)N(C)CC(=O)Nc1c(Cl)cccc1Cl (stereo not drawn) | inactive |  |  | 
CC(C)Oc1cccc(C(=O)N2CCCC2)c1 |  | -2.89% (inactive) | 0.879% | 
O=C(CN1C(=O)NC2(CCCC2)C1=O)Nc1cc(S(=O)(=O)N2CCOCC2)ccc1OCC(F)(F)F |  | 0.0733% (inactive) | 18% | 
COC(=O)c1ccc(C2C(C(=O)OCC(C)C)=C(C)N=C3SCCC(=O)N32)cc1 (stereo not drawn) |  | -0.0854% (inactive) | -2.78% | 
Cc1ccc(S(=O)(=O)N2CCOCC2)cc1NC(=O)COc1ccc2c(C)cc(=O)oc2c1 | inactive |  |  | 
CN1C/C(=C\c2ccc(N3CCOCC3)cc2)C(=O)/C(=C/c2ccc(N3CCOCC3)cc2)C1 |  |  | -12.7% | 7.31 µM (active)
COc1ccc(-n2ncc(C(=O)NC3CC3)c2C2CCN(C(=O)OC(C)(C)C)CC2)cc1 |  |  | -6.59% | 9.2 µM (active)
COc1ccc(NC2CC(=O)N(c3cccc(C)c3)C2=O)cc1 (stereo not drawn) |  | 11.1% (inactive) | -0.809% | 
COc1ccc(CNC(=O)c2noc(C(C)C)c2[N+](=O)[O-])cc1 |  | -2.76% (inactive) | 2.44% | 
COc1ccccc1NC(=O)c1ccc(NC(=O)CSc2ncn[nH]2)cc1 | inactive |  | -3.32% | 
Cc1ccc(C)c(NC(=O)CN(C)C(=O)c2sccc2C)c1 |  |  |  | 4.61 µM (active)
COc1ccc(OC)c(NC(=O)CC(NCCC2=CCCCC2)C(=O)O)c1 (stereo not drawn) |  |  | 1.58% | 4.61 µM (active)
Cc1nc(NC(=O)COC(=O)CCc2nc3ccccc3s2)c(Cl)cc1Cl |  | -1.19% (inactive) | 8.53% | 
O=C(NC1CCCN(CCc2ccccc2)C1)C1CCCC1 (stereo not drawn) |  | -3.29% (inactive) | 8.14% | 
O=C(CN(c1ccccc1)S(=O)(=O)c1ccccc1)N/N=C/c1ccco1 |  | 11.2% (inactive) | 6.67% | 
CN1CCN(S(=O)(=O)c2cccc(C(=O)Nc3ccccc3N3CCCC3)c2)CC1 |  | -27.5% (inactive) | 9.72% | 
O=C(COC(=O)c1ccccn1)NCc1ccccc1Cl |  | -5.2% (inactive) |  | 
Cc1nn(CC(=O)NCc2cccnc2)c(C)c1[N+](=O)[O-] |  | 4.48% (inactive) | 15.3% | 
COc1ccc(-c2nc(=S)[nH][nH]2)cc1 |  | 2.02% (inactive) | -14.6% | 
